Laboratory results taken from ChEMBL document CHEMBL3988442, “University of Dundee, Small-Polar-MMV Screening Library” (2021).

What was measured:
[1] = molecular target: T1, Aspartate--tRNA(Asp/Asn) ligase (Mycobacterium tuberculosis (strain ATCC 25618 / H37Rv)) (UniProt P9WFW3); assay: Assay for Asp RNA synthetase-1 from Mycobacterium tuberculosis; assay type: functional; parameters: scale not given: direction of the effect not stated beside the values; conditions: 30 µM; further: in the data most compounds retested in dose-response had high values
T1 sequence (whole entry): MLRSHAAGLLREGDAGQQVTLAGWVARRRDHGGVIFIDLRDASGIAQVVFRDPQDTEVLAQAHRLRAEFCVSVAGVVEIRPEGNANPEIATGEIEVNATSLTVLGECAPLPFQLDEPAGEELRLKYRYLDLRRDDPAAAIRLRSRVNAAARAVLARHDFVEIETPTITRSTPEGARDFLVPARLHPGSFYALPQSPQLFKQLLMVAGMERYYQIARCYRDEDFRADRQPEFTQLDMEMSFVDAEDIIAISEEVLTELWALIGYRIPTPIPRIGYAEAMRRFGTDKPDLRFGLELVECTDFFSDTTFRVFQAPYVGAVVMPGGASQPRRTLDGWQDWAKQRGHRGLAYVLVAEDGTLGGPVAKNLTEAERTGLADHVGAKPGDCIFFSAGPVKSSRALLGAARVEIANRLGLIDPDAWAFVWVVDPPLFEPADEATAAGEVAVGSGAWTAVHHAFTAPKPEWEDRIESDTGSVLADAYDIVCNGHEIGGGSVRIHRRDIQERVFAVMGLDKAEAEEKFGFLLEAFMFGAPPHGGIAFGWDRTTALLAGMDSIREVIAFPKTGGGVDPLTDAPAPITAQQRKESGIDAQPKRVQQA

[2] = molecular target: Shiga toxin 2 (Escherichia coli O157:H7) (UniProt P09385+P09386); assay: E. coli 0.157:H7 Shiga Toxin SOP - stx2 screening assay; assay type: functional; parameters: scale not given: direction of the effect not stated beside the values; conditions: 30 µM

With `O=C(NCC(=O)N1CCCCC1)c1ccoc1` as the molecule, how does the Percent Effect [1] read?
Its Percent Effect is 6.71%.

What about the Percent Effect [2] of the same molecule?
Its Percent Effect is -16.3%.

How did the Percent Effect [1] turn out when `Cc1cc(C(=O)N2CCCC2Cn2nc(C)cc2C)on1` (configuration not stated) was run?
Its Percent Effect is 0.681%.

What about the Percent Effect [2] of the same molecule?
Its Percent Effect is 20%.

How did the Percent Effect [1] turn out when `CC(=O)N1CCCC1c1csc(Nc2cnccn2)n1` (configuration not stated) was run?
Its Percent Effect is 3.49%.

What about the Percent Effect [2] of the same molecule?
The Percent Effect was 29.9%.

With `CCc1cc(C(=O)N2CCCC2c2nc(C)c(F)c(O)n2)on1` (configuration not stated) as the molecule, how does the Percent Effect [1] read?
The Percent Effect was 2.22%.

What about the Percent Effect [2] of the same molecule?
The Percent Effect was -57%.

Which results are given for `CCN(CC)Cc1cn2c(n1)CN(C(=O)c1cnccn1)CC2`?
Percent Effect [1]: 0.29%; Percent Effect [2]: 5.28%

`COC[C@H]1CCC[C@]12CN(CCc1ccccc1)CCO2` was tested. Which Percent Effect [1] did it give?
The Percent Effect was -1.02%.

What about the Percent Effect [2] of the same molecule?
Its Percent Effect is -22%.

What does the source list for `CN(C)C1CCN(C(=O)NCc2ccc(Cn3cncn3)cc2)CC1`?
Percent Effect [1]: -3.07%; Percent Effect [2]: -19.9%

Which Percent Effect [1] does the source give for `CN1CCOC(CNC(=O)CCCOc2ccccc2F)C1` (configuration not stated) here?
Its Percent Effect is -5.14%.

What about the Percent Effect [2] of the same molecule?
The Percent Effect was -33.1%.

What does the source list for `c1ccc(Cn2cc(CNCC3CCCN3c3cccnn3)cn2)cc1` (configuration not stated)?
Percent Effect [1]: 8.82%; Percent Effect [2]: 22.8%

How did the Percent Effect [1] turn out when `N#Cc1cnn(-c2ccc(C(=O)Nc3ccccn3)cc2)c1N` was run?
The Percent Effect was -3%.

What about the Percent Effect [2] of the same molecule?
The Percent Effect was -40.7%.

For `Cc1cnc(C(=O)N2CCCCC2c2[nH]ncc2S(C)(=O)=O)cn1` (configuration not stated), which Percent Effect [1] is on record?
The Percent Effect was 2.63%.

And the Percent Effect [2]?
The Percent Effect was -5.44%.

How did the Percent Effect [1] turn out when `CCc1nccn1C1CCCN(C(=O)Cc2ccc(OC)c(F)c2)C1` (configuration not stated) was run?
The Percent Effect was -7.86%.

What about the Percent Effect [2] of the same molecule?
Its Percent Effect is 4.47%.

With `Cc1ccc(C(=O)N2CCSCC2)cc1NC(=O)Cn1cncn1` as the molecule, how does the Percent Effect [1] read?
Its Percent Effect is -1%.

What about the Percent Effect [2] of the same molecule?
Its Percent Effect is -22.8%.

With `Cc1ccc(C(=O)NCC2(O)CCOCC2)cc1Br` as the molecule, how does the Percent Effect [1] read?
Its Percent Effect is -1.3%.

What about the Percent Effect [2] of the same molecule?
Its Percent Effect is 8.46%.

What does the source list for `CSCCNC(=O)c1ccc(OC2CCN(CC(C)(C)C)CC2)c(Cl)c1`?
Percent Effect [1]: 1.62%; Percent Effect [2]: -38.1%

What does the source list for `O=C(N1CCCO1)[C@@]12CCO[C@@H]1CCN(Cc1ccccc1)C2`?
Percent Effect [1]: -1.34%; Percent Effect [2]: -5.88%

With `Cc1ccc(NCc2cncc3c2CCN(C(=O)C2CC=CC2)C3)nn1` as the molecule, how does the Percent Effect [1] read?
Its Percent Effect is 6.32%.

And the Percent Effect [2]?
The Percent Effect was -38%.

Which results are given for `Cc1ccc(-c2cc(CN3CCCC(Cn4cncn4)C3)on2)cc1` (configuration not stated)?
Percent Effect [1]: 2.71%; Percent Effect [2]: -31.3%

Which results are given for `Cc1occc1C(=O)N1CCC2(CCC(=O)N(CC(N)=O)C2)CC1`?
Percent Effect [1]: -2.4%; Percent Effect [2]: -17.1%

For `Cn1ncc(C(=O)N2CCCC(n3cccn3)C2)c1C1CC1` (configuration not stated), which Percent Effect [1] is on record?
Its Percent Effect is 3.87%.

And the Percent Effect [2]?
Its Percent Effect is -7.05%.

Which Percent Effect [1] does the source give for `O=C1COC2(CCN(Cc3ccc(F)cc3)CC2)CN1` here?
Its Percent Effect is 0.549%.

And the Percent Effect [2]?
The Percent Effect was 11.4%.

What does the source list for `CC(=O)N1CCC(Cc2cnc(-c3c(C)nn(C)c3C)cn2)C1` (configuration not stated)?
Percent Effect [1]: -3.46%; Percent Effect [2]: -8.45%

Which Percent Effect [1] does the source give for `Cc1nccnc1CN1CCC2(CCCN(C3CCOCC3)C2=O)C1` (configuration not stated) here?
Its Percent Effect is 2.6%.

And the Percent Effect [2]?
The Percent Effect was -28.8%.

For `O=C(C1=CC2(CCNCC2)c2ccccc21)N1CCCC1`, which Percent Effect [1] is on record?
The Percent Effect was 3.17%.

What about the Percent Effect [2] of the same molecule?
The Percent Effect was -0.391%.

`Cc1n[nH]c(C2CN(C(=O)c3cc(C4CC4)[nH]n3)CCO2)n1` (configuration not stated) was tested. Which Percent Effect [1] did it give?
Its Percent Effect is 1.87%.

What about the Percent Effect [2] of the same molecule?
The Percent Effect was 23.4%.

How did the Percent Effect [1] turn out when `CN(C)Cc1cnc2n1CCN(Cc1ccsc1)CC2` was run?
The Percent Effect was -5.79%.

What about the Percent Effect [2] of the same molecule?
The Percent Effect was -3.72%.

How did the Percent Effect [1] turn out when `CC(C)c1nn(C)c(N(C)C)c1CNCCC(=O)NC1CCCC1` was run?
The Percent Effect was -3.2%.

And the Percent Effect [2]?
Its Percent Effect is -5.9%.

How did the Percent Effect [1] turn out when `COc1ccc(C(O)CNC(=O)Nc2cc(C)nn2C)cc1` (configuration not stated) was run?
The Percent Effect was -1.41%.

What about the Percent Effect [2] of the same molecule?
The Percent Effect was 26.8%.

What does the source list for `CCOCCn1c(=O)[nH]c2cc(C(=O)N(C)CCc3cn[nH]c3)ccc21`?
Percent Effect [1]: 0.279%; Percent Effect [2]: -26.7%

For `COCCn1ccc(=O)c(OCC(=O)Nc2cccc(C(C)=O)c2)c1C`, which Percent Effect [1] is on record?
Its Percent Effect is -4.27%.

And the Percent Effect [2]?
The Percent Effect was -43.8%.

Which Percent Effect [1] does the source give for `COc1cc(CNC(=O)C2CC(=O)N(C(C)C)C2)ccn1` (configuration not stated) here?
The Percent Effect was -1.66%.

And the Percent Effect [2]?
The Percent Effect was -62.3%.

Which Percent Effect [1] does the source give for `Cc1ncsc1CN1C[C@@H]2COC[C@]2(COc2ccc(C#N)cn2)C1` here?
The Percent Effect was -0.365%.

What about the Percent Effect [2] of the same molecule?
The Percent Effect was -16.3%.

`CCOc1cccc(CNc2ccccc2C(=O)OC)c1O` was tested. Which Percent Effect [1] did it give?
The Percent Effect was -5.37%.

What about the Percent Effect [2] of the same molecule?
The Percent Effect was -53.6%.

How did the Percent Effect [1] turn out when `O=C(CCOc1ccccc1)N1CCC(Nc2cccnn2)CC1` was run?
Its Percent Effect is 4.24%.

What about the Percent Effect [2] of the same molecule?
The Percent Effect was 6.7%.

How did the Percent Effect [1] turn out when `Cc1cnn(CC2CCCN2C(=O)c2cc3ccccc3[nH]2)c1` (configuration not stated) was run?
The Percent Effect was 1.27%.

And the Percent Effect [2]?
The Percent Effect was 14.6%.

Which results are given for `O=C(c1ccc(=O)[nH]n1)N1CC(c2nc(Cc3ccccc3)no2)C1`?
Percent Effect [1]: -0.546%; Percent Effect [2]: -7.29%

How did the Percent Effect [1] turn out when `CCOC(=O)C1CCN(C(=O)Cn2ccc3cc(Br)ccc32)CC1` was run?
The Percent Effect was -2.06%.

And the Percent Effect [2]?
Its Percent Effect is -21.9%.

`CC(C)(C)c1nnc(CN2CCN(S(C)(=O)=O)CC2)o1` was tested. Which Percent Effect [1] did it give?
The Percent Effect was 1.17%.

And the Percent Effect [2]?
Its Percent Effect is -26.2%.

For `CN(CC(=O)N1CCN(c2ccccc2F)CC1)c1cnccn1`, which Percent Effect [1] is on record?
The Percent Effect was 0.903%.

What about the Percent Effect [2] of the same molecule?
The Percent Effect was 8.69%.

For `CCC(CC)C(O)CNC(=O)Nc1cc(C)nn1C` (configuration not stated), which Percent Effect [1] is on record?
The Percent Effect was -1.77%.

And the Percent Effect [2]?
Its Percent Effect is -3.6%.

Which results are given for `O=C(CSc1nncs1)N1CCN(Cc2ccc(Cl)s2)CC1`?
Percent Effect [1]: -5.38%; Percent Effect [2]: -5.37%

How did the Percent Effect [1] turn out when `CS(=O)(=O)c1ccccc1C(=O)NCC1Cc2ccccc2O1` (configuration not stated) was run?
Its Percent Effect is 9.98%.

What about the Percent Effect [2] of the same molecule?
Its Percent Effect is -13%.

Which Percent Effect [1] does the source give for `Cn1cc(CN2CC[C@H]3O[C@H](C(=O)NCc4ccco4)CC[C@H]32)cn1` here?
The Percent Effect was 5.47%.

And the Percent Effect [2]?
The Percent Effect was -27.7%.

Which Percent Effect [1] does the source give for `CCOC(=O)N1CCN(C(=O)c2ccc3ccn(C)c3c2)CC1` here?
Its Percent Effect is -0.585%.

What about the Percent Effect [2] of the same molecule?
The Percent Effect was 1.39%.

What does the source list for `COC[C@@H]1CC[C@H]2[C@H](CCN2S(=O)(=O)c2ccc(F)cc2)O1`?
Percent Effect [1]: 8.74%; Percent Effect [2]: -4.21%

For `CC(C(=O)NCc1ccnc(N2CCN(C)CC2)c1)n1cccn1` (configuration not stated), which Percent Effect [1] is on record?
Its Percent Effect is -3.86%.

What about the Percent Effect [2] of the same molecule?
The Percent Effect was 6%.
